Data published in PubChem BioAssay (NCATS).
Where “and” joins values, the source holds several entries; their conditions need not be identical. Identical values can stand only once. Inconclusive results are not listed. The source holds several records for some structures; these can differ, active in one and inactive in another. Calls of active or inactive are those of the source. Calls come from the whole dose curve; as a rule, active = well fitted inhibition curve with a large enough effect; inconclusive = small, poorly fitted or top-dose-only effect; inactive = flat fitted curve, though single readings scatter.

How the values were obtained:
[1] = test system: CRL-7250; test: Cytotoxic Profiling of Annotated Libraries Using Quantitative High-Throughput Screening (AID 1296008); conditions: Five cell lines viability, CellTiter-Glo ATP luminescence, 48-72 h; max response: stronger effect = lower value
Summary of the method: (§1)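 Cytotoxicity was measured as CellTiter-Glo ATP luminescence, read after 10 min at room temperature. Compound treatment of the cells lasted 48 or 72 hr at 37 degrees Celsius in a qHTS format.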

[2] = test system: HEK293; test: as above; conditions: Five cell lines viability, CellTiter-Glo ATP luminescence, 48-72 h; max response: stronger effect = lower value
Summary of the method: as §1

[3] = test system: HaCat; test: as above; conditions: Five cell lines viability, CellTiter-Glo ATP luminescence, 48-72 h; max response: stronger effect = lower value
Summary of the method: as §1

[4] = test system: MCC-26; test: qHTS assay to identify novel small-molecules to repurpose for Merkel cell carcinoma treatment (AID 1296009); conditions: MCC and control cell lines, CellTiter-Glo viability, 72 h; series mostly up to 46 µM
Summary of the method: (§2)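 Cell viability measured by CellTiter-Glo following 72 hr compound treatment at 37 degree celsius, with NPC and MIPE libraries tested in 8- and 11-point concentration series.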

[5] = test system: KB-3-1; test: Cytotoxic Profiling of Annotated Libraries Using Quantitative High-Throughput Screening (AID 1296008); conditions: Five cell lines viability, CellTiter-Glo ATP luminescence, 48-72 h; max response: stronger effect = lower value
Summary of the method: as §1

[6] = test system: NIH3T3; test: as above; conditions: Five cell lines viability, CellTiter-Glo ATP luminescence, 48-72 h; max response: stronger effect = lower value
Summary of the method: as §1

[7] = test system: HACAT; test: qHTS assay to identify novel small-molecules to repurpose for Merkel cell carcinoma treatment (AID 1296009); conditions: MCC and control cell lines, CellTiter-Glo viability, 72 h; at 44.8 µM (top of the series) unless noted
Summary of the method: as §2

[8] = test system: MCC-13; test: as above; conditions: MCC and control cell lines, CellTiter-Glo viability, 72 h; series mostly up to 46 µM
Summary of the method: as §2
% is set by controls: 0 for no effect and ±100 for the full control effect; potency is the fitted concentration of half-maximal effect.
Note: nearly all actives have a fitted effect of over 60% in size.

CC(C)(C)Cn1c(N)nc2ccc(-c3[nH]c(C(C)(C)C)nc3-c3ccc(F)cc3)nc21
inactive: max response [1] -25.6% and -19.9% | Potency [4]
active: Potency [2] 11.6 µM | Potency [3] 5.9 µM and 4.61 µM

CC[C@H]1OC(=O)[C@H](C)[C@@H](O[C@H]2C[C@@](C)(OC)[C@@H](O)[C@H](C)O2)[C@H](C)[C@@H](O[C@@H]2O[C@H](C)C[C@H](N(C)C)[C@@H]2O)[C@](C)(O)C[C@@H](C)CN(C)[C@H](C)[C@@H](O)[C@]1(C)O
inactive: outcome [1] | outcome [3] | outcome [5] | outcome [6] | outcome [7] | Potency [8] | Potency [4]

CC1(C)S[C@H]2[C@H](NC(=O)[C@@H](N)c3ccc(O)cc3)C(=O)N2[C@@H]1C(=O)O
inactive: outcome [1] | outcome [3] | outcome [5] | max response [6] 4.61% | outcome [7] | Potency [8] | Potency [4]

Cc1ccn(-c2ccc(-c3ncco3)cc2)c(=O)c1-c1ccc2nc(N)ncc2c1
active: Potency [1] 1.66 µM and 5.17 µM | Potency [6] 16.6 µM and 6.51 µM
inactive: max response [3] -12.1% and -22.1% | max response [5] 0.602% and 6.68% | Potency [8]

COc1cc(O)c2c(c1)C(=O)c1cc(C)cc(O)c1C2=O
inactive: outcome [1] | max response [3] -5.67% | max response [5] -1.03% | outcome [6] | Potency [8] | Potency [4]

CC(C)C(=O)Nc1ncc(-c2cc(C(F)F)nn2-c2c(Cl)cccc2Cl)s1
inactive: max response [1] -16.9% | max response [3] -19.8%

Cn1cc(C=C2C(=O)Nc3cccnc32)c2ccccc21
inactive: max response [1] -3.71% | max response [3] -0.233% | max response [5] 5.23% | max response [6] -5.8% | Potency [8] | Potency [4]

CON=C(C(=O)N[C@@H]1C(=O)N2C(C(=O)OCOC(=O)C(C)(C)C)=C(C=Cc3scnc3C)CS[C@H]12)c1csc(N)n1
inactive: outcome [1] | outcome [3] | max response [5] 0.86% | outcome [6] | outcome [7] | Potency [8] | Potency [4]

COC(=O)N[C@H](C(=O)N1CCC[C@@H]1c1ncc(-c2ccc(-c3ccc(-c4cnc([C@@H]5CCCN5C(=O)[C@@H](NC(=O)OC)C(C)C)[nH]4)cc3)cc2)[nH]1)C(C)C
inactive: outcome [1] | outcome [3] | max response [5] 1.64% | max response [6] 2.81% | outcome [7] | Potency [8] | Potency [4]

CS(=O)(=O)N(Cc1ccco1)CC(O)Cn1c2ccccc2c2ccccc21 (stereo unspecified)
inactive: max response [1] -10% and -6.7% | max response [3] -8.74% | outcome [3] | max response [5] -4.93% and 3.15% | max response [6] -17.4% and 0.438% | outcome [7] | Potency [8] | Potency [4]

O=C(O)[C@H]1O[C@H](Oc2cc3oc(-c4ccccc4)cc(=O)c3c(O)c2O)[C@H](O)[C@@H](O)[C@H]1O
inactive: max response [1] -6.52% | max response [3] -7.89% | max response [5] 2.26% | max response [6] -17.6% | Potency [8] | Potency [4]

O=C(O)C=Cc1ccc(O)c(O)c1
inactive: max response [1] -10.7% | max response [3] -23.4% | max response [5] 6.69% | max response [6] -24.2%

CCn1c(C(=O)N(C2CC2)C2CC2)cc2c3c(ncn3C)c(Nc3cc(C)n(C)n3)nc21
active: Potency [6] 23.5 µM
inactive: max response [1] 3.88% and -9.32% | max response [3] 2.37% and -28.6% | max response [5] 3.91% and 9.29% | Potency [8] | Potency [4]

COc1ccc(Cc2ccc(NC(N)=O)cc2)cc1-c1cccc(Cl)c1
inactive: max response [1] 2.51% | max response [2] -15.8% | max response [5] -9.2% | max response [6] -1.6% | Potency [8] | Potency [4]

O=C1C(Cl)=C(NCCN2CCOCC2)C(=O)c2ncccc21
active: Potency [1] 9.35 µM | Potency [2] 13.2 µM | Potency [5] 20.9 µM | Potency [6] 2.64 µM | Potency [8] 16.6 µM | Potency [4] 8.33 µM

O=C1c2c(O)cc(O)cc2O[C@H](c2cc(O)c(O)c(O)c2)[C@H]1O
inactive: max response [1] 1.37% | max response [3] -8.4% | max response [5] 4.36% | max response [6] 4.33% | Potency [8] | Potency [4]

CN(C)CCC=C1c2ccccc2COc2ccc(CC(=O)O)cc21
inactive: outcome [1] | outcome [3] | outcome [5] | outcome [6] | outcome [7] | Potency [8] | Potency [4]

N#CC1(c2ccc(NC(=O)c3cccnc3NCc3ccncc3)cc2)CCCC1
inactive: max response [1] -26.7% | outcome [3] | max response [5] -11.6% | max response [6] -15.9% | outcome [7] | Potency [8] | Potency [4]

O=C(NCc1ccncc1)C12C[C@H]3C[C@@H](C1)CC(c1ccc(Cl)cc1)(C3)C2
inactive: max response [1] -10.8% | Potency [8] | Potency [4]
active: Potency [2] 10.5 µM

CCS(=O)(=O)N1CC(CC#N)(n2cc(-c3ncnc4[nH]ccc34)cn2)C1
active: Potency [3] 5.17 µM
inactive: max response [1] -3.54% | max response [3] -22.3% | Potency [8] | Potency [4]
